In the supplement of paper PMC11006884:
Of roughly 6,500 targets only a part is listed; those with a hit were picked by preference. About 2% of all pairs of compound and target were hits. Values without a mark were called inactive.

compound: COC(=O)C#Cc1ccccc1 [methyl 3-phenylpropiolate]; assay: log2 ratio of iodoacetamide-alkyne labeling of the cysteine site, DMSO over compound (competition); higher = stronger covalent engagement of the cysteine by the compound, active = 1 or more; details: 500 µM; treatment time 1 h; system: HEK293T cell lysate
In short: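 After 1 h at ambient temperature with vehicle or electrophile (500 µM), HEK293T lysate (2 mg/mL) was labelled for 1 h with iodoacetamide alkyne and clicked to sCIP-TMT reagents. Pooled samples were trypsin-digested overnight at 37 °C, streptavidin-enriched, acid-eluted and analysed by Orbitrap Eclipse LC-MS/MS with FAIMS, then quantified in FragPipe over three replicates with duplicate channels. A cysteine's log2 competition ratio is its mean control-channel over mean compound-channel reporter intensity. Cysteines quantified in only one replicate were not included.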

UniProt Q14137, sequence (Q14137 whole entry, looked up): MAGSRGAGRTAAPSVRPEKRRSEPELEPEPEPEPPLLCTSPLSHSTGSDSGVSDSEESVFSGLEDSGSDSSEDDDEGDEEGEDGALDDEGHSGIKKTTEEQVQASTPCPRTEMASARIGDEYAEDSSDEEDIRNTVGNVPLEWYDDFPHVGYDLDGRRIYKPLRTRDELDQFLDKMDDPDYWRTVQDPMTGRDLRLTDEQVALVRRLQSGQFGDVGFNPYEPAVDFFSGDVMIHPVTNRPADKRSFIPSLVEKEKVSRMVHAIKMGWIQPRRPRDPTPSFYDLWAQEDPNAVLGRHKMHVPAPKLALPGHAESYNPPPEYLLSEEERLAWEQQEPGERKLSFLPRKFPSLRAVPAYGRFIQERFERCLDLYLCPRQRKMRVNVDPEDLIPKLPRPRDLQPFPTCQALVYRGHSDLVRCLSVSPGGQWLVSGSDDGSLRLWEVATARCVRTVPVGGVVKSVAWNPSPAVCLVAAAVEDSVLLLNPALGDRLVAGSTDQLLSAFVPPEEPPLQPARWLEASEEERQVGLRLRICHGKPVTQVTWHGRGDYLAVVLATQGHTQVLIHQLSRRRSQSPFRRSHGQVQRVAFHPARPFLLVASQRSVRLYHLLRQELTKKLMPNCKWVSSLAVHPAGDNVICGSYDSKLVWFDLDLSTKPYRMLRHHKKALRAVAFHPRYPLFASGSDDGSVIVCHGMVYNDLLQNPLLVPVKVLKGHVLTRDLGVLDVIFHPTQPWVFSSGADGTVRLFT
UniProt Q00653, sequence (Q00653 whole entry): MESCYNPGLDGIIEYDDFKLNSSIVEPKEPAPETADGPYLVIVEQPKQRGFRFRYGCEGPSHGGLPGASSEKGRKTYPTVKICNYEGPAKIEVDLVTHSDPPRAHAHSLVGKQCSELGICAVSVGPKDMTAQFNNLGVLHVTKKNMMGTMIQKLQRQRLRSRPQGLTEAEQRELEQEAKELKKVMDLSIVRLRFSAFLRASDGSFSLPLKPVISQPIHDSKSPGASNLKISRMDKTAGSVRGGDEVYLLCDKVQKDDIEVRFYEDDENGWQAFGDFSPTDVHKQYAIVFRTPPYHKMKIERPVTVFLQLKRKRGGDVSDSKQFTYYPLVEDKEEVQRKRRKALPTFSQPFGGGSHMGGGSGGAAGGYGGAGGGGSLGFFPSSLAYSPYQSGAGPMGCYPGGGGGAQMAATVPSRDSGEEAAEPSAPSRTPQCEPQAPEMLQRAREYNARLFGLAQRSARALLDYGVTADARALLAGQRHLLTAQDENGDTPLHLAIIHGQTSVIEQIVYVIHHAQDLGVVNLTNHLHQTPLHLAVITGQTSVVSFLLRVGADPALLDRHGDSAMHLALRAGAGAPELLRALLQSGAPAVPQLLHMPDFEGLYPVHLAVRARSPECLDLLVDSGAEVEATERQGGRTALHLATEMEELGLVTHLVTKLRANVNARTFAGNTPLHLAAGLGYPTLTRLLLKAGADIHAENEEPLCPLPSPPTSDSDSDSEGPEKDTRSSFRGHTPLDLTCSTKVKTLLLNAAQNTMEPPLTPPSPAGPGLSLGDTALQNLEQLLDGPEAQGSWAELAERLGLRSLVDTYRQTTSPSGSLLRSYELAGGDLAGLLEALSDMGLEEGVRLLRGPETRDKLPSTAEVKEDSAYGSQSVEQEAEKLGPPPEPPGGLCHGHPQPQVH
UniProt P55795, sequence (P55795 whole entry, looked up): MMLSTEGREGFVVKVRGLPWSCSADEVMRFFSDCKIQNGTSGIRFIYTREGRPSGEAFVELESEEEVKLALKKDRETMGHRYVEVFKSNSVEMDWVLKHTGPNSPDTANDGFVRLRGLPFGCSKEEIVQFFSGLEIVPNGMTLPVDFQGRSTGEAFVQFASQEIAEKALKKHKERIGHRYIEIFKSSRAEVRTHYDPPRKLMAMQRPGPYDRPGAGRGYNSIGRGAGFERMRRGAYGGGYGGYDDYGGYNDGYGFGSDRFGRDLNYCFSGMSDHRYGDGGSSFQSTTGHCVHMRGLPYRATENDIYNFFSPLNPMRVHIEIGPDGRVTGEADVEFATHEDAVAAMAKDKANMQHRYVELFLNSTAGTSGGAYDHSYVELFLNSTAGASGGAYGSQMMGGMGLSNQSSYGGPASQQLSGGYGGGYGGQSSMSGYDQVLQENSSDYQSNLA
UniProt P53384, sequence (P53384 whole entry, looked up): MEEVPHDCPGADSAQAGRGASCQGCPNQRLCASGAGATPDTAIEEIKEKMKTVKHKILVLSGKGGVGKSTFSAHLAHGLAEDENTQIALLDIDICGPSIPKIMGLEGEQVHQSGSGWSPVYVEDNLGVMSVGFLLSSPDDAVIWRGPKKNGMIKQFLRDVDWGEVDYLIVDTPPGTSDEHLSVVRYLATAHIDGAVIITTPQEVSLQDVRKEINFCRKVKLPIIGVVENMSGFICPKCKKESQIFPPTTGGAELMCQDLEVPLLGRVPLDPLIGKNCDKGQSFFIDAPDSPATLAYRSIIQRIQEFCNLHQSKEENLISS
UniProt Q14684, sequence (Q14684 whole entry, looked up): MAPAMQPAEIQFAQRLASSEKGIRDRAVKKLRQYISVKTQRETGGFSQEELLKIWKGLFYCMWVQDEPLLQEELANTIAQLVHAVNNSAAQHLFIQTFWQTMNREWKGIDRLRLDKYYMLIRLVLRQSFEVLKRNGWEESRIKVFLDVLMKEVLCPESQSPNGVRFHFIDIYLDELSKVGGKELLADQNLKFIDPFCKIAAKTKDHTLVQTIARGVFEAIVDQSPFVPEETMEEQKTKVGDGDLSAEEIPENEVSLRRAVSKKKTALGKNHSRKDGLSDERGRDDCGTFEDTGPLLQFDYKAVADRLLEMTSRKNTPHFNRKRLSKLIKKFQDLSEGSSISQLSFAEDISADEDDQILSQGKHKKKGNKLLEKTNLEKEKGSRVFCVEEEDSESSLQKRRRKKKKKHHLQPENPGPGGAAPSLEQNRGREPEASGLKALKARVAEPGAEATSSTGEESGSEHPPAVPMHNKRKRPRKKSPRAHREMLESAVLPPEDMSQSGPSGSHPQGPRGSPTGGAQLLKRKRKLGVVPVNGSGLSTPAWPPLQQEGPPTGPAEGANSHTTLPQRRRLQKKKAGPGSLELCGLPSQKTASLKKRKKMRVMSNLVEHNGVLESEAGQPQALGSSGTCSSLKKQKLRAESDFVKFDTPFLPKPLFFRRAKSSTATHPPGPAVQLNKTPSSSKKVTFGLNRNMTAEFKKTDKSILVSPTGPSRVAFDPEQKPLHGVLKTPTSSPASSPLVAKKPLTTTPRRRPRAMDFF
UniProt Q53H80, sequence (Q53H80 whole entry): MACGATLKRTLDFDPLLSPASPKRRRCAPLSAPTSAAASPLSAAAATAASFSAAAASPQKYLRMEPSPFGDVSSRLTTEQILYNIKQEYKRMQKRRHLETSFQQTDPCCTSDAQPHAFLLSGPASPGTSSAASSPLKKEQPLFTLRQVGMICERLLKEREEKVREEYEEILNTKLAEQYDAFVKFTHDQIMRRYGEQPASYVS
UniProt Q14692, sequence (Q14692 whole entry, looked up): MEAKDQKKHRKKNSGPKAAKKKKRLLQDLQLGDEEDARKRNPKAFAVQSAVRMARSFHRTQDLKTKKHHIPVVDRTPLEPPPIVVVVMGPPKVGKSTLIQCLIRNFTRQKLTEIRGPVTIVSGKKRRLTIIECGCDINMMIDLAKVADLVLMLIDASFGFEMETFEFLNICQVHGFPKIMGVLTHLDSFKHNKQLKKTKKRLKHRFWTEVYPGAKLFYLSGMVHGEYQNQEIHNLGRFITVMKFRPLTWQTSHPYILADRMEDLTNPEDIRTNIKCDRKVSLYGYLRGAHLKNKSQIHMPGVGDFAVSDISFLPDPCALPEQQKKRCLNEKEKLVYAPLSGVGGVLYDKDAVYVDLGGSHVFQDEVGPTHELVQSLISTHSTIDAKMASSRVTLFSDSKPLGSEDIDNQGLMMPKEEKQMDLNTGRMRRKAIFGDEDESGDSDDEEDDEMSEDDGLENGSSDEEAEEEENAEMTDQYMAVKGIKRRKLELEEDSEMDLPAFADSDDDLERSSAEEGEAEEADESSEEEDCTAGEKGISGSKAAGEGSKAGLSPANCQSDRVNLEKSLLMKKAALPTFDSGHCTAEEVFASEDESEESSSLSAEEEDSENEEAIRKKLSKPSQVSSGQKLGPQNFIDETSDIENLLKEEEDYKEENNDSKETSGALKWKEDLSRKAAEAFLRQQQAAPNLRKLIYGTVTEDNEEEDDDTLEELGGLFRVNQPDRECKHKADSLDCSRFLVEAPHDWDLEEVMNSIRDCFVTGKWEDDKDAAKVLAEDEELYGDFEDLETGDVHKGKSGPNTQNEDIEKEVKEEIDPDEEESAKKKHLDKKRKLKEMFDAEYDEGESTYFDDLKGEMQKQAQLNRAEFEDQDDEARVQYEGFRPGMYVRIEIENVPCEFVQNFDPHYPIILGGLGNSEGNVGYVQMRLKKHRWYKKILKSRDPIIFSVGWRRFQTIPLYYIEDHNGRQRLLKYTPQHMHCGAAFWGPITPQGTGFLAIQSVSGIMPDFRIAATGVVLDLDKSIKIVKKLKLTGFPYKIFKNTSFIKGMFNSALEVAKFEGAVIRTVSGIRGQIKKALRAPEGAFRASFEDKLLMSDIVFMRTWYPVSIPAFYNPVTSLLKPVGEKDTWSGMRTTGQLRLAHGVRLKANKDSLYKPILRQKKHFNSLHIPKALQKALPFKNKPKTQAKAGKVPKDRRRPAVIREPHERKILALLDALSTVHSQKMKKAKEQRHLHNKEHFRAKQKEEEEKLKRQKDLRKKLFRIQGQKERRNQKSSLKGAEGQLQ
UniProt P53597, sequence (P53597 whole entry, looked up): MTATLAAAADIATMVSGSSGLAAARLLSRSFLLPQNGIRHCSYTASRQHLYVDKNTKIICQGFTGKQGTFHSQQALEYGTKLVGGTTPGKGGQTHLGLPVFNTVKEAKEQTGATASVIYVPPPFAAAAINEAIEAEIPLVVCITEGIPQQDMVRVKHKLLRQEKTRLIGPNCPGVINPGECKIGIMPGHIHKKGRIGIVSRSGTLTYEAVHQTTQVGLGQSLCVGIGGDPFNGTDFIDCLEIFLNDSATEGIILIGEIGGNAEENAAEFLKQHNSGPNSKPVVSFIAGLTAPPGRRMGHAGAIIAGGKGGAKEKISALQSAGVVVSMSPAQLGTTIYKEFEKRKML

Row | Target | log2 ratio of iodoacetamide-alkyne labeling
1 | BMS1 C725 (UniProt Q14692) | 1.27 (active)
2 | UniProt Q15365_C158 | 0.366
3 | SEC23A C432 (UniProt Q15436) | 0.163
4 | ACTR3 C235 (UniProt P61158) | 1.28 (active)
5 | DYNC1H1 C4510 (UniProt Q14204) | 0.182
6 | UniProt Q5MNZ6_C6 | 0.235
7 | UniProt P61163_C34 | 0.205
8 | NFKB2 C57 (UniProt Q00653) | 1.24 (active)
9 | BOP1 C373 (UniProt Q14137) | 0.0315
10 | AKAP12 C1399 (UniProt Q02952) | 1.16 (active)
11 | SPTBN1 C112 (UniProt Q01082) | 0.622
12 | GABPB1 C331 (UniProt Q06547) | 0.198
13 | UniProt P62280_C60 | 2.21 (active)
14 | CASP8 C360 (UniProt Q14790) | 1.2 (active)
15 | BLM C685 (UniProt P54132) | 0.197
16 | PDS5A C581 (UniProt Q29RF7) | 0.744
17 | RRP1B C583 (UniProt Q14684) | 0.481
18 | HMGCS1 C86 (UniProt Q01581) | 0.0742

Row | Target | log2 ratio of iodoacetamide-alkyne labeling
19 | LLGL1 C1059 (UniProt Q15334) | 0.241
20 | SUCLG1 C172 (UniProt P53597) | 1.72 (active)
21 | NUMA1 C375 (UniProt Q14980) | -0.109
22 | UniProt P60891_C230 | 0.704
23 | PPA1 C270 (UniProt Q15181) | 0.153
24 | SMC1A C987 (UniProt Q14683) | 0.473
25 | UniProt Q15365_C194 | 1.08 (active)
26 | UniProt P60709_C217 | 0.0537
27 | AKIRIN2 C3 (UniProt Q53H80) | 1.11 (active)
28 | HNRNPH2 C34 (UniProt P55795) | 0.0589
29 | UniProt P60891_C165 | -0.19
30 | ILK C422 (UniProt Q13418) | 0.358
31 | UniProt Q16512_C602 | 0.0536
32 | ADAR C649 (UniProt P55265) | 0.375
33 | NUBP1 C22 (UniProt P53384) | 2.24 (active)
34 | HK2 C158 (UniProt P52789) | 0.246
35 | PPP5C C452 (UniProt P53041) | 0.0827
